In PubChem BioAssay AID1259339 (Broad Institute, 2017):
Values without a mark were called inactive. Activity calls are given as the source filed them.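 The calls were made as follows: active = fitted AC50 no higher than ten times the top tested dose (cut at about 90 µM in these data); inconclusive = flat curve with 30 to 70% signal loss, or bad fit; inactive = AC50 beyond ten times the top dose.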

assay: TruHit bead signal quenchers or artefacts – biochemical, TruHit kit, artefact control, dose response (AID 1259339); conditions: TruHit alphaLISA kit signal interference counterscreen; series mostly up to 80 µM; activity change, negative = signal loss: at the top concentration

Row | Compound | AC50 | activity change, negative = signal loss
1 | CC(C)(C)c1ccc(-c2nc(C#N)c(NCc3ccncc3)o2)cc1 | 22.1 µM (active) | 
2 | CCc1nccn1CCC(=O)N1C[C@H](CO)C[C@H](CN2CCCC2)C1 |  | 45.3%
3 | Cc1ccc(-c2nn(-c3ccccc3)cc2CN(Cc2ccccc2)C(=O)CCC(=O)O)o1 | 53.7 µM (active) | 
4 | O=C(O)C1Oc2cc3ccccc3cc2O1 | 30.2 µM (active) | 
5 | C=CCNc1ncnc2c1CCN(C(=O)c1ccc(CSC)o1)CC2 |  | 10.8%
6 | O=C(Nc1nc(-c2ccco2)c(-c2ccco2)s1)C1CCC1 | 4.55 µM (active) | 
7 | O=C1CC2(CCN(C(=O)Nc3ccccc3)CC2)CN1Cc1ccc(Cl)cc1 |  | 44.8% [at 38 µM]
8 | NC(=O)C1(N2CCCCC2)CCN(c2ncc(NC(=O)c3ccc(F)cc3)cc2C(=O)O)CC1 |  | -11.3%
9 | O=C(COc1cccnc1[N+](=O)[O-])c1ccc(Cl)s1 | 23.2 µM (active) | 
10 | O=C(Nc1ccc(OCC(=O)N2CCOCC2)cc1)c1cncc(Br)c1 |  | 8.89%
11 | O=C(O)Cc1c[nH]c2cccc(O)c12 | 11.3 µM (active) | 
12 | Cc1ccccc1C(=O)Nc1cnc(N2CCC(C(N)=O)(N3CCCCC3)CC2)c(C(=O)O)c1 |  | -4.19%
13 | COc1ccc(-c2nc(C)c(C(C)=O)n2O)cc1OC |  | 17.2%
14 | COc1ccc2nc(-c3ccco3)c(-c3ccco3)nc2c1 | 35.1 µM (active) | 
15 | O=[N+]([O-])c1cccc(-c2nnc3ccc4ccccc4n23)c1 |  | -15%
16 | C=CC(=O)N1CCCC2(CCN(CCN3CCCC3)C2=O)C1 (stereo unspecified) |  | 8.73%
17 | O=C(Nc1ccc2oc(-c3ccncc3)nc2c1)c1ccc2c(c1)OCCO2 |  | 2.45%
18 | O=C(Nc1ccc2oc(-c3ccncc3)nc2c1)c1ccc2c(c1)OCO2 |  | -13%

Row | Compound | AC50 | activity change, negative = signal loss
19 | O=S(=O)(c1ccccc1)N1CC2CN(Cc3ccc(O)cc3)C2C1 (stereo unspecified) |  | -10.5%
20 | COc1ccc(-n2c(C)c3c(OC)cccc(=O)c3c2C)cc1 | 22.1 µM (active) | 
21 | Cc1ccc(N2NC(c3ccc(Br)cc3)=CCC2=O)cc1 | 66.7 µM (active) | 
22 | Cc1cnc(C)c(N2CCN(C(=O)[C@H]3CC[C@@H](N)C3)CC2)n1 |  | -0.624%
23 | CCc1ccc(Nc2nc(C(=O)NCc3ccc(N(C)C)cc3)nc3ccccc23)cc1 |  | -32.2%
24 | CCc1nc(OCc2ccco2)c2sc3nc4c(cc3c2n1)COC(C)(C)C4 |  | -54%
25 | COC[C@]1(O)CCN(C(=O)CCN(C)S(C)(=O)=O)CC1(C)C |  | 13%
26 | COCC(=O)N1CCCC2(CCN(CCN3CCCC3)C2=O)C1 (stereo unspecified) |  | -7.83%
27 | CC(=O)c1ccc(NC(=O)c2noc3c2CCC3)cc1 |  | 10.7%
28 | COc1ccc(-c2ccc(CCC(=O)O)o2)cc1 |  | -15.3%
29 | COc1ccc(S(=O)(=O)N2CCOCC2)cc1NC(=O)c1cccc(-n2cccc2)c1 | 36.1 µM (active) | 
30 | COc1ccc(NC(=O)CN(C)C(=O)c2cc(-c3ccco3)nc3ccccc23)cc1 | 36.6 µM (active) | 
31 | NC(=O)C1(N2CCCCC2)CCN(c2ncc(NC(=O)c3cccs3)cc2C(=O)O)CC1 |  | 3.86%
32 | NC(=O)c1ccc(CN2C(=O)C3(CCNCC3)Nc3ccccc32)cc1 |  | 9.05%
33 | O=C(O)COc1ccc(-n2cccc2)cc1 |  | -5.07%
34 | O=C(COC(=O)c1cc(-c2ccco2)nc2ccccc12)NCc1ccccc1 | 35.1 µM (active) | 
35 | O=C(NCCc1ccco1)c1ccc(OCc2cn3ccccc3n2)cc1 |  | 10.5%
36 | Cc1cccc2nc(CSCc3ccco3)cn12 | 74.7 µM (active) | 
